From PubChem BioAssay
Cycloheximide cs: counter-screen hit for Shiga toxin inhibitors, cycloheximide; cell reporter, cycloheximide protein synthesis inhibition counterscreen; max response, %; actives 12% (n = 300,000); AID 2314; in the data active = max response mostly above about 13%, no sharp cut-off; inactive = mostly below about 14%; note: read at 38.3 µM for the half of the compounds with a filed dose; 0% is about no effect
Shiga inhibitor: Shiga toxin inhibition. Vero cells, Shiga toxin protein synthesis inhibition reporter. inhibition, % at 38.7 µM. actives 9.2% (n = 290,000). AID 2315; in the data active = inhibition mostly above about 28%, no sharp cut-off; inactive = mostly below about 43%; note: 0% is about no effect
HCMV antiviral: human cytomegalovirus inhibition | actives 4.5% (n = 410,000) | activity change, negative = inhibition, % at 57.5 µM | HFF cells, HCMV-luciferase reporter, 72 h; hits give low values; in the data active = activity change below about -60%; inconclusive = no clear call, values can overlap the other calls; inactive = above about -39%; note: % is set by controls: 0 for no effect and ±100 for the full control effect
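Inhibition of viral replication was scored as loss of reporter luminescence in HFFs infected with HCMV-luciferase (MOI 1 PFU/cell) for 72 h; compounds tested at 2 doses, normalized to buffer and Salinomycin controls.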
HCV inh: blocks hepatitis C virus; Huh7.5.1 HCVcc-Cre infection, luciferase reporter, 44 h; Potency, µM (highest dose often 41.8 µM), for the others: top-dose activity change, negative = inhibition, hits mostly inhibitors; actives 3.4% (n = 340,000); note: potency is the fitted concentration of half-maximal effect; % is set by controls: 0 for no effect and ±100 for the full control effect
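Cells seeded at 1,000/well and cultured 4 h, then compounds added followed by HCVcc-Cre virus (~0.5 moi). After 44 h further culture, luciferase substrate was added, plates held 15 min at room temperature, and luminescence read for 15 sec.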
Pf growth 48h: inhibits P. falciparum growth in the first generation, 48 h | P. falciparum luciferase growth in erythrocytes, 48 h | Potency, µM (titrated, usually from 28.7 µM), without a hit: at the top dose activity change, negative = inhibition, hits mostly inhibitors | actives 5.9% (n = 310,000) | AID 504832; note: potency is the fitted concentration of half-maximal effect; % is set by controls: 0 for no effect and ±100 for the full control effect
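Here the parasites carry a stable luciferase gene and grow inside erythrocytes in Albumax-based RPMI medium with compound for one erythrocytic cycle. Activity is scored as loss of luminescent signal.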
Pf growth 96h: P. falciparum growth inhibition at 96 hour, primary screen for plastid delayed-death inhibitors. P. falciparum luciferase reporter growth, 96 h. AID 504834. actives 6.9% (n = 320,000). Potency, µM (top dose mostly 28.7 µM), inactives show at the top dose activity change, negative = inhibition, most hits filed as inhibitors; note: potency is the fitted concentration of half-maximal effect; % is set by controls: 0 for no effect and ±100 for the full control effect
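Two parasite generations (96 h, 37 C, 5% CO2) of compound exposure in infected erythrocytes (0.05% parasitemia, 2% hematocrit). Luciferase-reporter P. falciparum; decreased luminescence indicates inhibited growth, aimed at apicoplast-acting delayed death.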
An asterisk follows results filed as active; i = inactive; ? = inconclusive; . = no result given. Most compounds without a hit are left out; they make up all but 21% or so of the library. Unless noted, calls come from the whole dose curve; as a rule, active = well fitted inhibition curve with a large enough effect; inconclusive = small, poorly fitted or top-dose-only effect, or another doubt; inactive = no such curve, though single readings can be large or run the other way.

SMILES | Cycloheximide cs | Shiga inhibitor | HCMV antiviral | HCV inh | Pf growth 48h | Pf growth 96h
CC[C@@H]1/C=C(\C)C[C@H](C)C[C@H](OC)[C@H]2O[C@@](O)(C(=O)C(=O)N3CCCC[C@H]3C(=O)O[C@H](/C(C)=C/[C@@H]3CC[C@@H](O)[C@H](OC)C3)[C@H](C)[C@@H](O)CC1=O)[C@H](C)C[C@@H]2OC | -4 | -12 | . | . | . | .
Cc1ccc(S(=O)(=O)n2nc(-c3ccco3)nc2SCc2ccccc2)cc1 | 34* | 86* | 80 | 16% | 43% | 9%
CN1C(=O)C(n2ccc3ccccc32)c2cccc(F)c21 (stereo not drawn) | . | . | 8 | . | . | .
O=C(c1cc(-c2ccco2)on1)N1CCc2ccccc2C1 | 9 | 36 | 91 | -2% | 16% | .
O=C(N/C(=C/c1ccco1)C(=O)N1CCOCC1)c1ccccc1Br | 3 | -31 | -4 | 14% | -2% | 16%
Cn1c(C(=O)N2CCCC(C(=O)NCc3cccs3)C2)cc2sccc21 (stereo not drawn) | -1 | 15 | 15 | -16% | . | .
Cn1nc(C(C)(C)C)cc1C(=O)Nc1nc2c(s1)C(=O)CC(C)(C)C2 | -2 | 1 | -6 | -10% | -6% | ?
CCOC(=O)COc1nc2c(c(-c3ccco3)c1C#N)CCc1ccccc1-2 | 19 | 42* | -8 | -25% | -11% | -7%
CSc1ccccc1C(=O)OCC(=O)N1CCCCCC1 | . | . | 35 | 7% | . | .
CCN(Cc1ccccc1)S(=O)(=O)c1ccc2c(c1)CC(C)N2C(=O)C1CCC1 (stereo not drawn) | . | . | -35 | . | . | .
Cc1ccc(-c2ccccc2NC(=O)C2C3C=CC(C3)C2C(=O)O)o1 (stereo not drawn) | 13 | 16 | -8 | 15% | ? | -20%
Cc1onc(C(=O)NCc2cccs2)c1[N+](=O)[O-] | 2 | -14 | 7 | 5% | -23% | -11%
Cc1ccc(N2C(=O)CSCC2=O)cc1 | 1 | -27 | -3 | -1% | -6% | .
CCN(CC)c1ccc(NC(=O)CN2C(=O)CSc3ncccc32)c(C)c1 | 5 | 10 | -86* | 3.5µM* | . | ?
CC(C)N=c1scc(-c2ccco2)n1/N=C/c1ccc(O)c(O)c1 | 43* | 56 | 89 | ? | ? | ?
CC1(C)CC(=O)c2cc(OCC(=O)NCc3cccnc3)ccc2O1 | -3 | -3 | -12 | 4% | 0% | 13µM*
COc1ccc(NC(=O)C2(S(=O)(=O)c3ccc(C)cc3)CC2)cc1 | -2 | -8 | 23 | -16% | 25% | 12%
Oc1ccc(Nc2nc3ccccc3n3cnnc23)cc1 | . | . | -12 | . | . | .
COc1ccccc1NC(=O)c1c(C)nn(-c2ccccc2)c1Cl | 14* | 13 | ? | -3% | -28% | -18%
COC(=O)C1=C(N)Oc2cc(C)[nH]c(=O)c2C1c1ccccc1OC (stereo not drawn) | 1 | 18 | 18 | 14% | -4% | 27%
Cc1occc1C(=O)N1CCN(c2ccc(Cl)cc2)CC1 | -1 | -25 | ? | -16% | 15% | 4.7µM*
Cc1csc(NC(=O)COc2ccc3c(c2)CCC3)n1 | . | . | 41 | -6% | 385% | 271%
COc1ccc2nc(NC(=O)Nc3cccc4ccccc34)sc2c1 | 23 | 56 | -76* | -27% | -16% | 48%
CCCS(=O)(=O)c1ncc(Cl)c(C(=O)N(Cc2ccccc2)Cc2ccco2)n1 | -15 | -11 | -98* | . | . | .
Oc1ccccc1-c1nc2cnccn2c1Nc1ccc(Cl)cc1 | . | . | -40 | . | . | .
SMILES | Cycloheximide cs | Shiga inhibitor | HCMV antiviral | HCV inh | Pf growth 48h | Pf growth 96h
C1CNC(C23CC4CC(CC(C4)C2)C3)=N1 | 25 | 56* | ? | 2% | 7% | -20%
CCCC(CCC(=O)Nc1cccc([N+](=O)[O-])c1)C(=O)O (stereo not drawn) | -2 | -8 | 41 | 16% | 39% | 3%
CCc1cc(=O)oc2c(C)c(OCC(=O)NCCCn3ccnc3)ccc12 | -2 | -4 | 7 | -18% | 7% | 0%
CCOC(=O)c1ccc(NC(=O)Nc2ncc(Cl)cc2Cl)cc1 | 17* | 22 | . | . | 4% | 9%
CSc1ncccc1C(=O)OCC(=O)N(CC(C)C)c1c(N)n(Cc2ccccc2)c(=O)[nH]c1=O | -1 | -4 | -32 | 3% | 17% | -11%
Cc1ccc2nc(-c3ccc(NC(=O)CSc4nc(N)cc(=O)[nH]4)cc3)sc2c1 | 30* | 94* | 13 | -24% | 148% | 327%
COc1ccc(C2c3c(oc4ccc(Cl)cc4c3=O)C(=O)N2CCCN(C)C)cc1OC (stereo not drawn) | . | . | -17 | . | . | .
Cc1ccc2nc(NC(=O)c3ccc(-c4nc5ccccc5s4)s3)sc2c1 | 51* | 86* | -33 | -2% | 132% | 164%
COc1ccc(N(CC(=O)Nc2ccc3c(c2)OCCO3)S(=O)(=O)c2cccc(C)c2)cc1 | . | . | -77* | ? | ? | 22%
Cc1nc2ccc3nc(NC(=O)C4COc5ccccc5O4)sc3c2s1 (stereo not drawn) | 3 | 18 | 18 | -6% | -5% | ?
Cn1c(C(=O)N2CCCC(C(=O)NCCCSC3CCCCC3)C2)cc2sccc21 (stereo not drawn) | -4 | -3 | -61* | ? | ? | 42%
Cc1[nH]c(=O)[nH]c(=O)c1S(=O)(=O)Nc1ccc(F)cc1F | 8 | 18 | 31 | 7% | 9% | 11%
Cc1ccc(NC(=O)NC2CCCCC2)cc1Cl | 34* | 59* | 46 | -2% | 8% | .
Cc1ccc(C(=O)O/N=C/c2c(N3CCOCC3)n(C)c3ccccc23)cc1 | -3 | -8 | -100* | 6.3µM* | ? | 3.3µM*
c1ccc(COCc2ccccc2)cc1 | . | . | -4 | . | . | .
COc1cc(CNc2ccc(N3CCCC3)cc2)cc(Cl)c1OC | 19 | 32 | -13 | -18% | 3.3µM* | 40%
COc1ccc(-c2ccc(CN3C(CC(C)C)C(=O)N(Cc4cn(CCC5OCCCO5)nn4)CCS3(=O)=O)cc2)cc1OC (stereo not drawn) | . | . | 4 | . | . | .
CN1CCSc2ccc(C(=O)Nc3cc(F)ccc3F)cc21 | 54* | 81* | 56 | ? | 193% | 334%
CCN(c1ccccc1)S(=O)(=O)c1ccc(NC(=O)c2nc(SC)ncc2Cl)cc1 | . | . | -86* | . | . | .
COc1ccc(N(CC(=O)NC2CCCC2)S(=O)(=O)c2ccc(NC(C)=O)cc2)cc1 | -3 | -9 | 2 | ? | ? | 0%
Cc1ccccc1Cn1nnc(-c2cccc(C(=O)O)c2)n1 | 56* | 124* | 150 | 3% | 198% | 17%
C[C@H]1CN([C@@H](C)CO)C(=O)CCCn2cc(nn2)CO[C@@H]1CN(C)C(=O)Nc1ccc(C(F)(F)F)cc1 | . | . | 1 | . | . | .
Cn1ccsc1=NC(=O)c1ccccc1F | 16 | 41 | -17 | 9% | -13% | ?
CCc1ccc(Nc2n[n+](-c3ccccc3)c(-c3ccc(OC)c(Br)c3)s2)cc1 | 26* | 33* | 2 | ? | 1% | 4.7µM*
O=C(COC(=O)CNC(=O)c1ccccc1)NCc1ccc2c(c1)OCO2 | . | . | 1 | 24% | . | .
COc1ccc(C(=O)NCCCc2ccccc2)cc1OC | 14* | . | 49 | 8% | -4% | ?
CCCCC[C@H](C)N1C[C@H](COCc2ccccc2)Oc2cc(N3CCC[C@H]3COC)ccc2S1(=O)=O | . | . | 0 | . | . | .
